# ELG1 repair inh – qHTS screen for small molecules that inhibit ELG1-dependent DNA repair in human embryonic kidney (HEK293T) cells expressing luciferase-tagged ELG1. HEK293T ELG1-luciferase reporter, luminescence, 16 h; DNA damage induced by 5-fluorouridine. Potency, µM (doses to about 46.1 µM), most hits filed as inhibitors. 2.3% of 330,000 active; further: nearly all actives have a fitted effect of over 55% in size
#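 DMSO vehicle served as the neutral condition. Each well held 2,000 cells given 5-fluorouridine plus compound; after 16 hr at 37 °C/5% CO2, ONE-Glo was added and luciferase measured 30 min later.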
# DT40 TDP1 no CPT – qHTS for Inhibitors of human tyrosyl-DNA phosphodiesterase 1 (TDP1): qHTS in cells in absence of CPT. DT40 Tdp1-/- hTDP1 cells, no CPT, ATP luminescence, 48 h. Potency, µM (series often up to 46.2 µM), most hits filed as inhibitors. 15% of 420,000 active; further: nearly all actives have a fitted effect of over 55% in size
#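 Stably hTDP1-transfected Tdp1-null chicken DT40 cells were treated with library compounds minus camptothecin and grown for at least 48 hr at 37 °C, after which cellular ATP was quantified by luminescence.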
# ALOX12 inh – Primary qHTS assay for inhibitors of human arachidonate 12S-lipoxygenase (ALOX12): Round 2; Polyunsaturated fatty acid lipoxygenase ALOX12 (Homo sapiens), P18054; purified 12hLO, xylenol orange hydroperoxide absorbance; Potency, µM (titrated, usually from 108 µM), most hits filed as inhibitors; 1.1% of 580,000 active; AID 1671190, 2021
#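 Purified human 12hLO (150 nM final) in 25 mM Hepes, 0.01% Triton X-100, pH 7.0 was preincubated 15 min at room temperature with compound. Then 40 uM arachidonic acid was added, 30 min. Hydroperoxide was read by Fe-XO absorbance ratio 573/405 nm.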
# TDP1 cell CPT – qHTS for Inhibitors of human tyrosyl-DNA phosphodiesterase 1 (TDP1): qHTS in cells in presence of CPT; Potency, µM (titrated, usually from 46.2 µM), most hits filed as inhibitors; AID 686979, 2013; chicken DT40 Tdp1-/-;hTDP1 cells + 20 nM CPT, ATP luminescence, 48 h; 12% of 420,000 active; further: nearly all actives have a fitted effect of over 55% in size
#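 Chicken DT40 Tdp1-/- cells complemented with human TDP1, 400 cells/well, exposed to compounds plus 20 nM camptothecin for at least 48 h at 37 C; viability read as ATP content by CellTiter-Glo luminescence.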
# RORgamma inh – qHTS for inhibitors of ROR gamma transcriptional activity. Potency, µM (doses to about 53.6 µM), usual class: inhibitors. Drosophila S2 Gal4-RORgamma UAS-luciferase reporter, 20 h. 5.4% of 310,000 active. Nuclear receptor ROR-gamma (Mus musculus), P51450; further: nearly all actives have a fitted effect of over 60% in size
# Target sequence (P51450 whole entry, looked up, the tested form may be a part): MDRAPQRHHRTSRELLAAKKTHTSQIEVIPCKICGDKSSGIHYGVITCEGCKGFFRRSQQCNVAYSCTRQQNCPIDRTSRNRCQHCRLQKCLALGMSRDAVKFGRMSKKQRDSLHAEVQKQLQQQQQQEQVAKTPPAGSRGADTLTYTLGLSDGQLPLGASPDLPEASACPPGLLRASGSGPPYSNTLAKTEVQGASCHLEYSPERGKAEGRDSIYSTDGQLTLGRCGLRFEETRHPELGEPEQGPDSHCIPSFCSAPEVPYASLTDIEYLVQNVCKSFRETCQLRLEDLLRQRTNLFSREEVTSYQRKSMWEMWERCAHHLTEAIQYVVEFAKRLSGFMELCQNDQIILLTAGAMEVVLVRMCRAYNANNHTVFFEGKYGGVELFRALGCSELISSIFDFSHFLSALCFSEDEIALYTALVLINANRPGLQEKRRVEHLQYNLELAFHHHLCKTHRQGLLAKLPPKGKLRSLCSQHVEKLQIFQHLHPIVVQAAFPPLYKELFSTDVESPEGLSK
#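 Schneider cells (Drosophila), stable Gal4 DBD–ROR gamma + UAS-luc; 1 hr cmpd preincubation; Cu2+ induction 700 uM final; 20 hr ambient; luminescence.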
# VP16 counter – VP16 counterscreen qHTS for inhibitors of ROR gamma transcriptional activity; Potency, µM (series often up to 53.6 µM), usual class: inhibitors; 3.5% of 310,000 active; Drosophila S2 Gal4-VP16 UAS-luciferase, luminescence, 20 h;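 further: Gal4-VP16 expression switched on by copper sulfate through the metallothionein promoter; nearly all actives have a fitted effect of over 50% in size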
# A number is an active result; . = inactive; ? = inconclusive; / = no result shown; [ ] = remark or other dose. A selection: hits, their analogues and other compounds. The true share with any hit is near 15%. The call rests on the fitted dose curve; in most records, active means well fitted curve in the direction sought with a large enough effect; inconclusive means small, poorly fitted or top-dose-only effect, or another doubt; inactive means no such curve, though single readings can be large; an effect the other way counts as inactive or inconclusive.
SMILES,ELG1 repair inh,DT40 TDP1 no CPT,ALOX12 inh,TDP1 cell CPT,RORgamma inh,VP16 counter
O=C(C1CC1)N1CCc2cc(Br)cc(S(=O)(=O)N3CCN(c4ccccn4)CC3)c21,.,.,.,.,.,22µM
C=CCN(c1ccccc1)S(=O)(=O)c1cc(C(=O)NC2=NCCS2)ccc1Cl,21µM,.,.,.,?,?
Cc1ccc(Cl)cc1N1CCN(C(=O)c2ccc3nc(N4CCC(C)CC4)sc3c2)CC1,/,20.6µM,.,20.6µM,/,/
Cc1cc2oc(=O)cc(CSc3nncs3)c2cc1C,/,/,.,/,/,/
CCOc1ccc(NC(=O)CN(C)C(=O)c2cn(-c3ccc(C)cc3)nc2-c2cccc(OC)c2)cc1OCC,/,?,.,?,/,/
COc1ccc(NC(=O)CSc2nc(-c3ccco3)cc(C(F)(F)F)n2)cc1,/,8.2µM,.,?,/,/
CCN(CC)c1ccc(C(=O)NN)cc1,.,.,.,.,.,.[10 µM]
COc1ccccc1NS(=O)(=O)c1cc(N=N/C(C(=O)Nc2ccc(Cl)cc2)=C(/C)O)ccc1C,.,.,.,.,/,/
CCN(Cc1ccc(C#CCCO)cc1)CC1CCCN(CCc2cccc(OC)c2)C1 (stereo not drawn),.,21µM,.,?,.,.
CCCCn1c(=O)[nH]c(=O)c2c1nc(CCc1ccccc1)c(=O)n2Cc1ccccc1,/,/,.,/,/,/
CCN(CC)c1sc(S(=O)(=O)c2ccccc2)nc1S(=O)(=O)c1ccc(C)cc1,/,15µM,.,?,/,/
Cn1c(N)c(C(=O)CCl)c(=O)n(C)c1=O,.,?,?,7.31µM,.,.
Cc1[nH]c2ccccc2c1C(=O)C(C)Oc1ccccc1F (stereo not drawn),/,/,.,/,/,/
COc1ccccc1NS(=O)(=O)c1cc(NC(=O)c2cccs2)ccc1N1CCCCC1,.,14.6µM,.,16.4µM,.,.
Cc1ccc(C(C)C)c(OCC(=O)NNCC(=O)Nc2cccc(F)c2)c1,.,15µM,.,15µM,/,/
Cc1ccc(-c2nnc(SCC(=O)c3ccc4c(c3)NC(=O)CO4)o2)cc1C,/,/,.,/,/,/
O=[N+]([O-])c1ccc(C=Nc2ccc(Cl)c([N+](=O)[O-])c2)s1,?,/,?,/,?,.[10 µM]
Cn1c(SCC(=O)NNC(=S)Nc2ccccc2)nnc1-c1ccccc1,?,.,.,.,0.89µM,1.4µM
CC(C)CC(=O)Nc1ccc2nc(SCC(=O)N3CCCC3)sc2c1,/,23µM,.,23µM,/,/
COc1cc2c(Nc3ccc(Br)cc3F)ncnc2cc1OCC1CCN(C)CC1,/,4.7µM,.,4.7µM,?,?
CN1CCC(=O)N(CCOc2ccccc2)CC1,?,.,?,?,.,.
COCCCNC(=S)Nc1c(C)cc(C)cc1C,.,.,.,.,11µM,?
CC(c1ccc(S(N)(=O)=O)cc1)N(C)C(=O)CCc1ncc(-c2ccccc2Cl)o1 (stereo not drawn),/,/,.,/,/,/
CN1c2ccccc2N(C)C1(C)c1cccc2ccccc12,.,3.26µM,35.5µM,5.8µM,.,?
CC(C)(C)c1ccc(C(=O)Nc2ccccc2F)cc1,/,/,.,/,/,/
SMILES,ELG1 repair inh,DT40 TDP1 no CPT,ALOX12 inh,TDP1 cell CPT,RORgamma inh,VP16 counter
COc1cc(CNC(=O)c2ccc3c(c2)N(C)C2CCCN2C3=O)cc(OC)c1 (stereo not drawn),/,/,.,/,/,/
CCOC(=O)C1CCCN(S(=O)(=O)c2ccc(Cl)nc2)C1 (stereo not drawn),.,.,.,.,/,/
COC1(NS(=O)(=O)c2ccc(Br)cc2)C(C)=CC(=O)C=C1C,.,?,.,13µM,.,.
CC(=O)Nc1ccc2nc(SCC(=O)Nc3ccc(N4CCOCC4)c(Cl)c3)sc2c1,?,?,?,?,.,.
Cc1onc(-c2ccccc2Cl)c1C(=O)NC(=S)Nc1ccccc1F,?,.,?,.,5µM,?
O=C(NCc1cccnc1)[C@@H]1C[C@@H](O)CN1C1CCN(C(=O)CCC2CCCC2)CC1,/,/,.,/,/,/
Cc1csc2c(N3CCN(C(=O)NC(C)(C)C)CC3)ncnc12,?,18µM,?,15µM,.,.
COc1ccc(C(CCNCc2ccc(OC(C)C)cc2)C(C)C)cc1 (stereo not drawn),.,6.5µM,?,4.6µM,13µM,?
CCCCCCCCS(=O)c1sc2nc3c(cc2c1N)CCCC3 (stereo not drawn),/,?,?,13µM,/,/
CCc1ccc(CN(C)C(=O)CN2CCN(c3ccc([N+](=O)[O-])c4cnccc34)CC2)cc1,/,/,.,/,/,/
Cc1ccc(C=O)n1-c1ccncc1,/,/,.,/,/,/
CCNC(=O)NC(=O)COC(=O)c1cc(-c2ccc(C)o2)nc2ccccc12,/,/,3.2µM,/,/,/
FC(F)c1nc2nc(Cl)c(Cl)nc2[nH]1,/,?,.,16.4µM,/,/
CC(C)C1CN(Cc2cscn2)CCC(=O)N1Cc1ccc(F)cc1 (stereo not drawn),/,/,.,/,/,/
CCOC(=O)c1sc2nc(C(C)N3CCCC3)[nH]c(=O)c2c1C (stereo not drawn),/,/,.,/,/,/
CCCCCCCN1CCN=C1Nc1ccccc1,.,25.9µM,.,23.1µM,/,/
CCCCNC(=S)Nc1cccc(C)c1,/,/,.,/,/,/
CC(C)CCn1cnc2c(oc3nc4c(cc32)CCCC4)c1=O,?,21µM,.,?,10µM,?
COc1cccc(C(C)(O)c2nc(-c3ccc(OC)nc3)cs2)c1 (stereo not drawn),/,?,.,?,/,/
COc1cc(NS(=O)(=O)c2ccc(C)cc2C)cc(OC)c1OC,10µM,6.5µM,.,6.5µM,?,?
O=C(CS(=O)(=O)c1nc(-c2ccc(Cl)cc2)cn1-c1ccccc1)Nc1ccc(F)cc1F,/,?,?,18.4µM,/,/
Cc1ccc2nc(/C(C#N)=C\c3cc(C)n(-c4cccc([N+](=O)[O-])c4)c3C)[nH]c2c1,?,9.2µM,.,8.2µM,.,.
Cc1cc(C)nc(N(C#N)CC(=O)N(c2ccccc2)C(C)C)n1,.,?,.,?,.,.
Cc1ccc(F)cc1CNC(=O)c1cc(COc2ccc3ncccc3c2)on1,?,10.3µM,.,4.11µM,?,11.2µM
COc1ccc(Br)cc1CNC(=O)CCCn1c(=O)c2cccn2c2ccccc21,/,23µM,.,?,/,/

# Assay outcomes (PubChem)
